Data on 14 molecules can be found in PubChem BioAssay (Tox21).

The nature of test [1]: qHTS RealTime-Glo MT Cell Viability Assay in HEK293 cells - 16 hour (AID 1224872). Also: top concentration of the series differs between compounds; nearly all actives have a fitted effect of over 50% in size. The essentials:
(§1)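 Reads taken at 0, 8, 16, 24, 32 and 40 h from the same wells. HEK293 cells (600/well) carried RealTime-Glo reagents from seeding, with compound added after a 5 h settle at 37 C.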

Test [2] can be described thus: qHTS RealTime-Glo MT Cell Viability Assay in HepG2 cells - 8 hour (AID 1224873). Also: nearly all actives have a fitted effect of over 55% in size. Put shortly:
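HepG2 cells (600/well) mixed with RealTime-Glo MT reagent, settled 5 h at 37 C/5% CO2 before compound addition. Nonlytic NanoLuc luminescence from viable-cell prosubstrate reduction read repeatedly during 40 h treatment at 37 C.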
(In general: In qHTS, concentration-response curves come from the screen itself.)

A short description of test [3]: qHTS RealTime-Glo MT Cell Viability Assay in HEK293 cells - 40 hour (AID 1224874). Also: nearly all actives have a fitted effect of over 50% in size. To be noted: RealTime-Glo luminescence; max response: active compounds read low. Put shortly: (§2)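 Cells were seeded together with NanoLuc luciferase and a prosubstrate that viable cells reduce to a luciferase substrate. After a 5 h incubation at 37 C/5% CO2, compounds were added and luminescence was measured repeatedly during 40 h of treatment.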

Test [4] in a line: A CellTox Green Cytotoxicity Assay to monitor cytotoxicity in HEK293 cells - 24 hour (AID 1224875). Also: series mostly up to about 77 µM; nearly all actives have a fitted effect of over 45% in size. The essentials: (§3)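 Nonlytic real-time cytotoxicity: HEK293 + CellTox Green reagent plated, 5 h preincubation, pintool compound addition (23 nL in DMSO), 37 C for 40 h, fluorescence measured at successive time points.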
Test [5] can be described thus: A CellTox Green Cytotoxicity Assay to monitor cytotoxicity in HepG2 cells - 16 hour (AID 1224876). Also: nearly all actives have a fitted effect of over 45% in size. Put shortly: (§4)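 Read-out is fluorescence of a cyanine dye excluded from live cells that stains DNA of dead HepG2 cells, with signal proportional to cytotoxicity. Plates were read at 0, 8, 16, 24, 32 and 40 h after compound addition.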
Test [6] is described as follows: qHTS RealTime-Glo MT Cell Viability Assay in HepG2 cells - 32 hour (AID 1224877). Also: nearly all actives have a fitted effect of over 55% in size. Also: potency is read from the fitted curve at half-maximal effect. The essentials:
(§5)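 HepG2 suspension premixed with RealTime-Glo reagents is plated at 600 cells per well and left 5 h at 37 C/5% CO2. Compounds in DMSO then go in, and bioluminescence reflecting viable cell number is recorded over 40 h.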

Test [7] can be described thus: A CellTox Green Cytotoxicity Assay to monitor cytotoxicity in HepG2 cells - 24 hour (AID 1224878). Also: nearly all actives have a fitted effect of over 45% in size. The essentials:
as §4

Test [8] can be described thus: A CellTox Green Cytotoxicity Assay to monitor cytotoxicity in HepG2 cells - 40 hour (AID 1224879). Also: nearly all actives have a fitted effect of over 40% in size. Put shortly: as §4
Test [9] can be described thus: qHTS RealTime-Glo MT Cell Viability Assay in HEK293 cells - 0 hour (AID 1224880). Also: top concentration of the series differs between compounds; nearly all actives have a fitted effect of over 45% in size. The essentials:
as §2

A short description of test [10]: A CellTox Green Cytotoxicity Assay to monitor cytotoxicity in HEK293 cells - 32 hour (AID 1224881). Also: nearly all actives have a fitted effect of over 40% in size. The essentials: as §3
Test [11] in a line: A CellTox Green Cytotoxicity Assay to monitor cytotoxicity in HepG2 cells - 0 hour (AID 1224882). Also: nearly all actives have a fitted effect of over 35% in size. Put shortly:
as §4

Test [12] in a line: A CellTox Green Cytotoxicity Assay to monitor cytotoxicity in HepG2 cells - 32 hour (AID 1224883). Also: nearly all actives have a fitted effect of over 50% in size. Put shortly:
as §4

Test [13] can be described thus: A CellTox Green Cytotoxicity Assay to monitor cytotoxicity in HEK293 cells - 8 hour (AID 1224884). Also: nearly all actives have a fitted effect of over 35% in size. The essentials:
as §3

Test [14] in a line: qHTS RealTime-Glo MT Cell Viability Assay in HepG2 cells - 16 hour (AID 1224885). Also: nearly all actives have a fitted effect of over 50% in size. The essentials: as §5
Test [15] in a line: qHTS RealTime-Glo MT Cell Viability Assay in HEK293 cells - 24 hour (AID 1224886). The essentials: as §1
Test [16] can be described thus: qHTS RealTime-Glo MT Cell Viability Assay in HEK293 cells - 8 hour (AID 1224887). The essentials:
as §2

The nature of test [17]: A CellTox Green Cytotoxicity Assay to monitor cytotoxicity in HEK293 cells - 16 hour (AID 1224888). Also: nearly all actives have a fitted effect of over 35% in size. The essentials:
as §3

The nature of test [18]: qHTS RealTime-Glo MT Cell Viability Assay in HepG2 cells - 0 hour (AID 1224889). Also: nearly all actives have a fitted effect of over 50% in size. Also: potency is read from the fitted curve at half-maximal effect. Put shortly: as §5
Test [19] can be described thus: A CellTox Green Cytotoxicity Assay to monitor cytotoxicity in HepG2 cells - 8 hour (AID 1224890). Also: nearly all actives have a fitted effect of over 45% in size. Put shortly:
as §4

Test [20] in a line: qHTS assay to identify small molecule antagonists of the estrogen receptor alpha (ER-alpha) signaling pathway using the BG1 cell line in the presence of 0.1 nM 17-beta-estradiol - cell viability counter screen (AID 1259241). Also: nearly all actives have a fitted effect of over 40% in size. Put shortly:
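VM7Luc4E2 cells (endogenous full-length ER-alpha, 4xERE-luciferase), cultured 5 days in charcoal-stripped serum, exposed to compounds with 0.1 nM 17beta-estradiol (final) for 22 hr at 37C. Viability read in same wells as live-cell protease fluorescence after 30 min.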

Unmarked numbers belong to inactive results. Records with an inconclusive call do not appear. Activity calls are given as the source filed them. Calls follow the shape of the dose curve; as a rule, active = well fitted curve in the direction sought with a large enough effect in the repeat runs; inconclusive = weak or mixed curves; inactive = no such curve, though single readings can be large; an effect the other way counts as inactive or inconclusive.
% is scaled to controls: 0 for no effect and ±100 for the full control effect.

On to `COc1ccc2cc1Oc1cc3c(cc1OC)CC[N+](C)(C)[C@H]3Cc1ccc(cc1)Oc1c(OC)c(OC)cc3c1[C@@H](C2)[N+](C)(C)CC3`, for which the Potency result in test [1], in test [8], in test [9], in [11], in test [12] and in [15] was “inactive” each time. Moreover, the Potency entry in test [16] and in [18] was “inactive” each time. Also, the result in test [2], in [4], in test [5], in [7], in [10] and in test [13] was inactive. In addition, the molecule was classed as inactive in test [14], in test [17], in [19] and in [20]. Besides, in test [3], the max response is -3.12%. Also, in [6], the Potency was 21.3 µM (active).
As to `C=CC(C)(CCC=C(C)C)OC(=O)CC` (configuration not stated), the Potency entry in [1], in [6], in test [8], in test [9], in test [11] and in test [12] was “inactive” throughout. Moreover, the Potency entry in [16] and in [18] was “inactive” in each case. The molecule was called inactive in [2], in test [4], in [5], in [7], in test [10] and in test [13]. The outcome in [14], in test [17], in test [19] and in [20] was inactive. In addition, the max response in test [3] was -1.4%.
Turning to `CC(CC=O)CC(C)(C)C` (configuration not stated), the Potency result in test [1], in test [6], in [8], in test [9], in test [11] and in test [12] was “inactive” each time. The Potency entry in test [16] and in test [18] was “inactive” in each case. The outcome in test [2], in test [4], in test [5], in test [7], in test [10] and in test [13] was inactive. Moreover, the molecule was called inactive in test [14], in test [17], in [19] and in test [20]. In addition, the max response in test [3] is -0.119%.
In the case of `CN(C)C(=O)Oc1cccc([N+](C)(C)C)c1`, the Potency result in test [1], in test [6], in [8], in [9], in [11] and in test [12] was “inactive” each time. Besides, the Potency entry in [16] and in test [18] was “inactive” each time. The molecule was called inactive in [2], in test [4], in test [5], in test [7], in [10] and in test [13]. Also, the molecule was called inactive in test [14], in test [17] and in test [19]. In test [3], the max response is 6.55%.
As to `O=CN(CCO)CCO`, the Potency result in test [1], in test [6], in test [8], in test [9], in test [11] and in test [12] was “inactive” throughout. For the same molecule, the Potency entry in test [15], in test [16] and in test [18] was “inactive” throughout. The molecule was classed as inactive in test [2], in [4], in test [5], in [7], in test [10] and in test [13]. The molecule was classed as inactive in test [14], in [17], in [19] and in test [20]. In addition, the max response in test [3] was -0.597%.
Regarding `C[N+]1(C)CCCC(OC(=O)C(O)(c2ccccc2)c2ccccc2)C1` (configuration not stated), the Potency result in [1], in [6], in test [8], in test [9], in test [11] and in test [12] was “inactive” throughout. For the same molecule, the Potency entry in test [15] and in test [16] was “inactive” throughout. For the same molecule, the molecule was classed as inactive in test [2], in test [4], in [5], in [7], in test [10] and in test [13]. Besides, the result in test [14], in test [17] and in test [19] was inactive. Moreover, the max response in test [3] was -4.47%.
For the molecule `C[C@H]1C[C@H]2[C@@H]3CCC4=CC(=O)C=C[C@]4(C)[C@H]3C(=O)C[C@]2(C)[C@@]1(O)C(=O)CO`, the Potency entry in test [1], in test [6], in test [8], in test [9], in test [11] and in [12] was “inactive” throughout. In addition, the Potency result in test [15], in test [16] and in [18] was “inactive” in each case. In addition, the outcome in test [2], in test [4], in test [5], in test [7], in test [10] and in [14] was inactive. In addition, the outcome in [17] and in test [19] was inactive. In [3], the max response is 0.535%.
For `CC(=O)NC(=O)c1ccccc1O`, the Potency result in test [1], in [6], in [8], in [9], in [11] and in [12] was “inactive” in each case. For the same molecule, the Potency entry in test [16] and in test [18] was “inactive” in each case. For the same molecule, the molecule was called inactive in test [2], in test [4], in test [5], in [7], in test [10] and in test [14]. Moreover, the outcome in [17] and in [19] was inactive. The max response in test [3] is 7.94%.
For the molecule `CC(C)=CCC/C(C)=C/C#N`, the Potency result in test [1], in test [6], in test [8], in [9], in [11] and in test [16] was “inactive” throughout. The Potency entry in [18] is “inactive”. Also, the molecule was classed as inactive in test [2], in test [4], in test [5], in [7], in [10] and in [13]. Further, the molecule was called inactive in test [14], in test [17], in test [19] and in test [20]. For the same molecule, in [3], the max response was 2.39%.
`C=CCCCCCCCCC(=O)OCC`: the Potency entry in test [1], in test [6], in [8], in [9], in [11] and in test [12] was “inactive” throughout. In addition, the Potency entry in [15] and in test [16] was “inactive” throughout. Moreover, the molecule was classed as inactive in [2], in test [4], in test [5], in [7], in test [10] and in test [14]. For the same molecule, the molecule was classed as inactive in test [17], in test [19] and in test [20]. In [3], the max response is 3.1%.
For the molecule `CC(=O)OCC(=O)[C@@]1(O)[C@H](C)C[C@H]2[C@@H]3CCC4=CC(=O)C=C[C@]4(C)[C@@]3(F)[C@@H](O)C[C@@]21C`, the Potency result in test [1], in test [6], in test [8], in [9], in test [11] and in test [15] was “inactive” each time. For the same molecule, the Potency entry in test [16] is “inactive”. In addition, the result in test [2], in test [4], in test [5], in [7], in test [10] and in [13] was inactive. Further, the molecule was classed as inactive in test [14], in test [17] and in [19]. Besides, in [3], the max response was 5.93%. The Potency in [18] is 9.52 µM (active).
Take `CC(=O)Oc1cccc(C)c1`: the Potency entry in test [1], in test [6], in test [8], in [9], in [11] and in test [12] was “inactive” each time. Besides, the Potency entry in [16] and in test [18] was “inactive” each time. Also, the molecule was classed as inactive in test [2], in test [4], in [5], in test [7], in test [10] and in [14]. In addition, the molecule was called inactive in test [17], in test [19] and in test [20]. In test [3], the max response is 2.59%.
`COc1c(N2CCNC(C)C2)c(F)cc2c(=O)c(C(=O)O)cn(C3CC3)c12` (configuration not stated): the Potency entry in test [1], in test [6], in [8], in test [9], in test [11] and in test [12] was “inactive” in each case. The Potency result in test [15] and in test [16] was “inactive” throughout. The result in test [2], in test [4], in test [5], in test [7], in test [13] and in test [14] was inactive. Besides, the molecule was called inactive in [17], in test [19] and in test [20]. In addition, the max response in [3] is 14%.
`CN(C)[C@@H]1C(=O)C(C(=O)NCN2CCCC2)=C(O)[C@@]2(O)C(=O)C3=C(O)c4c(O)cccc4[C@@](C)(O)C3C[C@@H]12` (some centres not stated): the Potency entry in [1], in test [6], in [8], in test [9], in test [11] and in test [12] was “inactive” each time. In addition, the Potency result in [15] and in test [16] was “inactive” throughout. Moreover, the result in [2], in [4], in test [5], in [7], in test [10] and in test [14] was inactive. Also, the molecule was classed as inactive in test [17], in test [19] and in [20]. For the same molecule, the max response in [3] is 7.86%.
